Bioassay records: PubChem, National Center for Advancing Translational Sciences (NCATS)
PNC inhibitor: perinucleolar compartment assembly inhibition; PC3M PTB-GFP, PNC prevalence imaging, 16 h; active compounds read low; activity change (PNC), negative = inhibition, % at 10 µM; 140,000 tested, 3.1% active;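 active means readout at or below -70, meaning at least 70% loss of cells showing the perinucleolar compartment, a nuclear body marking cancer cells; inconclusive means readout between -30 and a set limit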;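 further: plate controls were DMSO wells for no effect and camptothecin positive control wells for full effect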
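Read-out is percentage of cells bearing a perinucleolar compartment, from automated 20x imaging of fixed, Hoechst-stained PC3M PTB-GFP cells. Cells were seeded 4 h, then exposed 16 h to compound (23 nl of library stock) in duplicate plates.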
TRb-SRC2 inh: inhibitors of human thyroid hormone receptor beta-SRC2 interaction; P10828; TRbeta-SRC2 peptide binding, fluorescence polarization; receptor liganded with 1 µM T3; Potency, µM (series often up to 106 µM), for the others: top-dose activity change, negative = inhibition, actives largely listed as inhibitors; 280,000 tested, 0.065% active; AID 1469;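 further: potency means the concentration at half of the fitted maximal effect; plate controls were bound peptide for no effect and peptide without receptor for full effect; nearly all actives have a fitted effect of over 50% in size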
Target sequence (P10828 whole entry, looked up): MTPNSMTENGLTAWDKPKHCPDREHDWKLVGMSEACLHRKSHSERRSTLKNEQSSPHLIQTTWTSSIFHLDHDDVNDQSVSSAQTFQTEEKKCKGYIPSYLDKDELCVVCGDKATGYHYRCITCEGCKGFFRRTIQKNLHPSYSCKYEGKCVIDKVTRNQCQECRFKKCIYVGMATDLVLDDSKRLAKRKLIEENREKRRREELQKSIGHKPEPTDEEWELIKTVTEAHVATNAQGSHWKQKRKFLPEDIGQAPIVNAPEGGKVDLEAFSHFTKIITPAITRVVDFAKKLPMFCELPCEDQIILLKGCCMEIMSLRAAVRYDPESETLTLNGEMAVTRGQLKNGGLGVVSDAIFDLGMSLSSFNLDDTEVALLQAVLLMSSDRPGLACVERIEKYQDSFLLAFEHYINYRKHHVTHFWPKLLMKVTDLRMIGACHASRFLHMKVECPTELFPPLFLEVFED
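Human TRb ligand-binding domain (0.6 uM) is mixed with 20 nM Texas Red SRC2 peptide and 1 uM T3; after compound addition and 5 hr at ambient temperature, polarization is measured and normalized to unbound and bound controls.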
Tau fibril FP: blocks human tau fibril formation measured by polarization | 280,000 tested, 0.39% active | P10636 | Potency, µM (series often up to 57.7 µM), without a hit: at the top dose activity, negative = inhibition, hits mostly inhibitors | K18 P301L tau heparin fibrillization, Alexa594 FP, 6 h; further: potency means the concentration at half of the fitted maximal effect; nearly all actives have a fitted effect of over 55% in size
Target sequence (P10636 561-689 P618L limits assumed): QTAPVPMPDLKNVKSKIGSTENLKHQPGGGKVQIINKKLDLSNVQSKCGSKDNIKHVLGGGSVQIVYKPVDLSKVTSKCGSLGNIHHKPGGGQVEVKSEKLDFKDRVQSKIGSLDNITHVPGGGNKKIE
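Human K18 P301L fragment (15 uM unlabeled plus 0.24 uM Alexa 594-labeled) in 100 mM sodium acetate pH 7 with compound, aggregation induced by 20 uM heparin for 6 hr at 37 C. ThT (30 uM) added for 1 hr, then Alexa 594 FP read.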
TexasRed fluor: counter-screen for TRb-SRC2 inhibitors: fluorescence interference. TRb/SRC2 Texas Red total fluorescence interference. Potency, µM (top dose mostly 106 µM), inactives show top-dose fluorescence change, negative = quenching. 280,000 tested, 0.29% active; active means well fitted curve in either direction with a large enough effect; inconclusive means small, poorly fitted or top-dose-only effect; further: potency means the concentration at half of the fitted maximal effect
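Human TRβ ligand-binding domain (0.6 uM) and Texas Red SRC2 peptide (20 nM) in Tris buffer with 1 uM T3 and 5% DMSO were incubated with pinned compound for 5 hr at ambient temperature. Total fluorescence was computed as S + 2P (555/632 nm).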
Tau ThT inhib: tau fibrillization inhibition (ThT binding) | P10636 | recombinant tau K18 P301L, heparin-induced fibrillization, ThT fluorescence | Potency, µM (titrated, usually from 57.4 µM), for inactives: top-dose activity, negative = inhibition, actives largely listed as inhibitors | 270,000 tested, 2.1% active | AID 1460; further: potency means the concentration at half of the fitted maximal effect; nearly all actives have a fitted effect of over 55% in size
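ThT emission at 510 nm, taken 1 hr after adding 30 uM dye, quantifies aggregates formed when 20 uM heparin acts on human tau K18 P301L for 6 hr at 37 C.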
Tau fluor counter: counter-screen for tau fibril formation inhibitors; Potency, µM (series often up to 57.7 µM), without a hit: top-dose activity change, negative = decrease; tau K18 P301L (four-repeat tau fragment) Alexa594 fluorescence, heparin fibrillization; 280,000 tested, 0.93% active; further: potency means the concentration at half of the fitted maximal effect; nearly all actives have a fitted effect of over 55% in size
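Human K18 P301L tau (15 uM unlabeled plus 0.24 uM Alexa 594-labeled, final) in 100 mM sodium acetate pH 7 was mixed with compound and 20 uM heparin and incubated 6 hr at 37 C.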
Numbers without * were called inactive; [ ] = dose if it differs, or a comment. Rows were chosen to be rich in hits. Some 4.6% of all compounds tested hit in one or more screens of this group. Unless noted, the call rests on the fitted dose curve; in most records, active means well fitted curve in the direction sought with a large enough effect; inconclusive means small, poorly fitted or top-dose-only effect, or another doubt; inactive means no such curve, though single readings can be large; an effect the other way counts as inactive or inconclusive. Unless noted, on the % scale 0 is the no-effect control and ±100 the full control effect.

Screening N=C1C=CC=C2C1=NC1(CCCCC1)N2O returned PNC inhibitor inconclusive, TRb-SRC2 inh 10%, Tau fibril FP inconclusive, TexasRed fluor -6%, Tau ThT inhib 25µM* and Tau fluor counter -26%.
Screening Cc1nc(-c2ccc(NC(=O)c3ccccc3)cc2)cs1 returned TRb-SRC2 inh -2%, Tau fibril FP -14%[2.34 µM], TexasRed fluor -5%, Tau ThT inhib -8% and Tau fluor counter -10%.
For COCCN1C(=O)N[C@@H](c2cccc(F)c2)C(C(C)=O)=C1C the results were TRb-SRC2 inh -2%[11.2 µM], Tau fibril FP -1%[11.6 µM], TexasRed fluor -1%[11.2 µM], Tau ThT inhib 3%[11.5 µM] and Tau fluor counter -2%[11.6 µM].
NCC(=O)N[C@@H](CCCN=C(N)N)C(=O)NCC(=O)N[C@@H](CC(=O)O)C(=O)N[C@@H](CC(N)=O)C(=O)N1CC[C@@H](C(=O)O)C1 was read as TRb-SRC2 inh -4%, Tau fibril FP 0%, TexasRed fluor 0%, Tau ThT inhib -8% and Tau fluor counter -4%.
For CCCCOc1ccc(-c2c(C#N)c(N)nc(SCC(N)=O)c2C#N)cc1 the results were PNC inhibitor -25, TRb-SRC2 inh 1%, Tau fibril FP 22µM*, TexasRed fluor 1%, Tau ThT inhib -11% and Tau fluor counter inconclusive.
Screening N#Cc1c(N)nc2c(c1-c1ccc(Br)s1)CCCC2 returned PNC inhibitor -7, TRb-SRC2 inh 0%, Tau fibril FP -8%, TexasRed fluor -4%, Tau ThT inhib -5% and Tau fluor counter -6%.
CCOc1ccc(-c2[nH]ncc2Oc2cccc(OC)c2)c(O)c1 was read as PNC inhibitor inconclusive, TRb-SRC2 inh -5%, Tau fibril FP inconclusive, TexasRed fluor -2%, Tau ThT inhib inconclusive and Tau fluor counter 16µM*[quencher].
Screening COC(=O)C(C)N(C(=O)c1ccc(Cl)cc1)c1c(C)cccc1C (stereo not drawn) returned PNC inhibitor inconclusive, TRb-SRC2 inh -1%, Tau fibril FP -13%, TexasRed fluor 2%, Tau ThT inhib -10% and Tau fluor counter -19%.
CC(C)c1ccc(NS(=O)(=O)c2ccc3nc(-c4ccccc4)[nH]c3c2)cc1 was read as TRb-SRC2 inh 7%, Tau fibril FP 10µM*, TexasRed fluor 1%, Tau ThT inhib inconclusive and Tau fluor counter inconclusive.
CCCCCc1ccc(CC(=O)O)cc1 was read as PNC inhibitor inconclusive, TRb-SRC2 inh -1%, Tau fibril FP 0%, TexasRed fluor -1%, Tau ThT inhib -22% and Tau fluor counter -15%.
For COc1c(C=O)c(O)cc2c1C(=O)c1ccccc1C2=O the results were TRb-SRC2 inh 1%, Tau fibril FP inconclusive, TexasRed fluor inconclusive, Tau ThT inhib 7.9µM* and Tau fluor counter inconclusive.
N#CC1=C2SCN(Cc3ccco3)CN2C(=O)CC1c1ccccc1F (stereo not drawn) was read as PNC inhibitor 24, TRb-SRC2 inh -23%, Tau fibril FP inconclusive, TexasRed fluor -2%, Tau ThT inhib 18µM* and Tau fluor counter -24%.
`COc1ccc2occ(C(=O)c3ccccc3)c2c1` gave TRb-SRC2 inh 1%, Tau fibril FP -2%, TexasRed fluor -6%, Tau ThT inhib -4% and Tau fluor counter -2%.
`O=[N+]([O-])c1ccc(NC(=S)NCCc2ccc(F)cc2)cc1` gave PNC inhibitor -13, TRb-SRC2 inh 4%, Tau fibril FP inconclusive, TexasRed fluor 4%, Tau ThT inhib inconclusive and Tau fluor counter 14µM*[quencher].
Screening COc1ccc(NC(=O)c2c(C)oc3ccc(O)c(CN4CCCCCC4)c23)cc1Cl returned TRb-SRC2 inh -8%, Tau fibril FP -1%, TexasRed fluor 794µM*[quencher], Tau ThT inhib -11% and Tau fluor counter -22%.
For CC(=O)Nc1ccc(OC(=O)c2ccc(Cl)cc2)cc1 the results were PNC inhibitor -80*, TRb-SRC2 inh -1%, Tau fibril FP 5%, TexasRed fluor -5%, Tau ThT inhib 10% and Tau fluor counter 2%.
Screening C=CC[C@H]1CC(Cc2ccccc2)=C[C@H](CC=C)N1 returned PNC inhibitor -81*, TRb-SRC2 inh -2%, Tau fibril FP -7%, TexasRed fluor 2%, Tau ThT inhib -13% and Tau fluor counter -6%.
For COC(C[C@@H](O)CC(=O)[C@H](C)OCc1ccccc1)OC the results were TRb-SRC2 inh -6%, Tau fibril FP 4%, TexasRed fluor -1%, Tau ThT inhib 6% and Tau fluor counter 24%.
`Brc1ccc(/C=N/Nc2ccccc2)cc1` gave PNC inhibitor 6, TRb-SRC2 inh -6%, Tau fibril FP 11%, TexasRed fluor -2%, Tau ThT inhib inconclusive and Tau fluor counter 20µM*[quencher].
For CCOC(=O)Cc1csc(NC(=O)c2sc3nc4ccc(C)cc4cc3c2N)n1 the results were PNC inhibitor 29, TRb-SRC2 inh -3%, Tau fibril FP 9%, TexasRed fluor -4%, Tau ThT inhib 3.2µM* and Tau fluor counter -16%.
For S=C(NCCc1ccccc1)Nc1ccc(Nc2ccccc2)cc1 the results were TRb-SRC2 inh -7%, Tau fibril FP inconclusive, TexasRed fluor -3%, Tau ThT inhib inconclusive and Tau fluor counter 16µM*[quencher].
For O=C(/C=C/NNC(=O)c1ccccc1)c1ccc(Br)cc1 the results were PNC inhibitor -8, TRb-SRC2 inh -21%, Tau fibril FP 1%, TexasRed fluor 1%, Tau ThT inhib 25µM* and Tau fluor counter inconclusive.
Screening COc1cc(-c2cc(C(=O)Nc3nc4ccccc4s3)c3ccccc3n2)cc(OC)c1OC returned PNC inhibitor inconclusive, TRb-SRC2 inh 2%, Tau fibril FP -4%, TexasRed fluor -2%, Tau ThT inhib inconclusive and Tau fluor counter inconclusive.
Screening Fc1ccccc1N=C1NN=C(c2ccccc2)CS1 returned TRb-SRC2 inh -4%, Tau fibril FP inconclusive, TexasRed fluor -2%, Tau ThT inhib 22µM* and Tau fluor counter inconclusive.
For COc1ccc(NC(=O)CSc2nnc(-c3ccccn3)n2Cc2ccco2)cc1OC the results were PNC inhibitor 42, TRb-SRC2 inh -6%, Tau fibril FP 7%, TexasRed fluor -2%, Tau ThT inhib -13% and Tau fluor counter -14%.
